The values that follow come from PubChem BioAssay (Tox21).

The nature of test [1]: qHTS assay to identify small molecule antagonists of the estrogen related receptor (ERR) signaling pathway from Tox21 library - cell viability counter screen (AID 1224834). Note: nearly all actives have a fitted effect of over 30% in size. The gist of the method: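 CellTiter-Fluor fluorescence measured; ERR cells; 17.5 h compound incubation at 37 C; 30 min reagent step.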
Test [2] addresses Luciferin 4-monooxygenase (Photinus pyralis) (UniProt P08659). The experiment in a line: qHTS assay to identify small molecule inhibitors of firefly luciferase (AID 1224835). Note: nearly all actives have a fitted effect of over 25% in size. The gist of the method:
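Inhibition of purified Photinus luciferase is measured by luminescence. Substrate levels (D-luciferin, ATP) sit at their KM values. Each compound is tested in a concentration series.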

Test [3] is described as follows: qHTS assay to identify small molecule agonists of the constitutive androstane receptor (CAR) signaling pathway - cell viability counter screen (AID 1224836). Note: nearly all actives have a fitted effect of over 45% in size. Summed up:
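HepG2 cells stably carrying hCAR and a CYP2B6-2.2kb reporter; 15-concentration compounds plus PK11195 (final 0.75 uM), 23 hr at 37 C/5% CO2. Viability read by CellTiter-Fluor fluorescence.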

Test [4] in a line: qHTS assay to identify small molecule antagonists of the constitutive androstane receptor (CAR) signaling pathway - cell viability counter screen (AID 1224837). Note: nearly all actives have a fitted effect of over 45% in size. Summed up: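 Using CellTiter-Fluor, viability is scored in HepG2 cells stably carrying hCAR and a 2.2kb CYP2B6 reporter after 23 hr compound exposure across 15 concentrations, with CITCO present at 50 nM.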
In test [5] the target is Nuclear receptor subfamily 1 group I member 3 (Homo sapiens) (UniProt Q14994). Nature of the test: qHTS assay to identify small molecule antagonists of the constitutive androstane receptor (CAR) signaling pathway (AID 1224838).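 Note: HepG2 cells stably expressing hCAR with CYP2B6 luciferase reporter stimulated by CITCO; nearly all actives have a fitted effect of over 40% in size.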 The gist of the method: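 Reporter luminescence was quantified after 24 h exposure of hCAR/CYP2B6-2.2kb double-stable HepG2 cells to compounds at 15 concentrations in the presence of 50 nM CITCO final.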
On the technique in general: In qHTS, concentration-response curves come from the screen itself.

Test [6] has the same target. The experiment in a line: qHTS assay to identify small molecule agonists of the constitutive androstane receptor (CAR) signaling pathway (AID 1224839). Note: nearly all actives have a fitted effect of over 15% in size. Note: potency is the fitted concentration of half-maximal effect. The gist of the method:
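HepG2 cells stably co-transfected with hCAR and a CYP2B6-2.2kb luciferase reporter; compounds at 15 concentrations with 0.75 uM PK11195 present. After 24 hr at 37 C, luciferase read by ONE-Glo luminescence.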

Test [7] can be described thus: qHTS assay to identify small molecule antagonists of the estrogen related receptor signaling pathway with the pleiotropic PPARgamma coactivator (PGC) from Tox21 10K library - cell viability counter screen (AID 1224840; active = well fitted cell-killing curve with a large enough effect in the repeat runs, not every such curve was filed as active; note: nearly all actives have a fitted effect of over 40% in size). The gist of the method:
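Here the PGC/ERR cells serve as a cytotoxicity control: they are exposed to compounds for 17.5 hours at 37 C, and live-cell signal is quantified using CellTiter-Fluor fluorescence.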

Test [8] is described as follows: qHTS assay to identify small molecule antagonists of the estrogen related receptor signaling pathway with the pleiotropic PPARgamma coactivator (PGC) from Tox21 10K library (AID 1224841; call rule not given here; note: actives are mostly falling curves and most rising ones were filed inactive; nearly all actives have a fitted effect of over 50% in size). The gist of the method:
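Each well held 2,000 PGC/ERR cells, pre-incubated six hours (37 C, 5% CO2). Test substances in DMSO were added by pin tool and left for 18 h at 37 C before luciferase detection by One-Glo.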

For test [9], the target named is Thyrotropin receptor (Homo sapiens) (UniProt P16473). Nature of the test: qHTS assay to identify small molecule agonists of the thyroid stimulating hormone receptor (TSHR) signaling pathway (AID 1224843; calls by dose curve; note: nearly all actives have a fitted effect of over 45% in size). Summed up:
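HEK293 cells stably bearing the thyrotropin receptor were plated at 800 cells/well and challenged with compound (30 min, RT). Accumulated cAMP was quantified via cAMP-d2 competing for cryptate-tagged antibody.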

Test [10] can be described thus: qHTS assay to identify small molecule agonists of the hypoxia (HIF-1) signaling pathway - cell viability counter screen (AID 1224844; calls by dose curve; note: nearly all actives have a fitted effect of over 50% in size). Summed up: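 Multiplexed with the HRE beta-lactamase assay, this viability read used CellTiter-Glo luminescence (30 min, RT) on HRE-bla ME-180 cells treated 17 hrs with compounds in 0.5% dialyzed FBS medium.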
The nature of test [11]: qHTS assay to identify small molecule agonists of H2AX (AID 1224845; active = well fitted activation curve with a large enough effect in the signal ratio in the repeat runs, not every such curve was filed as active; the % refers to the signal ratio). Summed up: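 Phospho-H2AX Ser139 measured by HTRF (ex 320 nm; em 665 and 620 nm) after 24 hr antibody incubation. Compounds, 15 concentrations, 0.76% DMSO, were applied to CHO-K1 cells for 3hr at 37C before lysis.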
A short description of test [12]: qHTS assay to identify small molecule agonists of the hypoxia (HIF-1) signaling pathway (AID 1224846; active = well fitted activation curve with a large enough effect in the signal ratio in the repeat runs, not every such curve was filed as active; the % refers to the signal ratio). Summed up: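 Hypoxia-pathway activation was scored as increased beta-lactamase from an HRE-controlled reporter in ME-180 cells; plated at 2,000 cells per well with 0.5% dialyzed FBS, they were exposed 17 hrs to compounds and then given CCF4-AM.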
A short description of test [13]: qHTS assay to identify small molecule agonists of H2AX - cell viability counter screen (AID 1224847; calls by dose curve;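 note: wild-type CHO-K1 cells; top concentration of the series differs between compounds; nearly all actives have a fitted effect of over 30% in size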). The gist of the method: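 CHO-K1 cells plated overnight at 37C, then exposed 3 h at 37C to compounds at 15 concentrations (0.76% DMSO final). Viability by CellTiter-Glo luminescence after 30 min at room temperature.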
Test [14] in a line: qHTS assay to identify small molecule agonists of the estrogen related receptor (ERR) signaling pathway from Tox21 library (AID 1224849; calls by dose curve; note: nearly all actives have a fitted effect of over 15% in size). The following applies: ERR reporter cell line, ONE-Glo luciferase, 18 h; at 92.4 µM (top of the series) unless noted. The gist of the method: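 Six hours post-seeding at 37 C/5% CO2, ERR cells receive DMSO-solubilised compounds; after 18 h at 37 C, ONE-Glo reagent is applied and luminescence recorded.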

Test [15] in a line: qHTS RealTime-Glo MT Cell Viability Assay in HepG2 cells - 24 hour (AID 1224867). Note: nearly all actives have a fitted effect of over 50% in size. The gist of the method: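 HepG2 suspension premixed with RealTime-Glo reagents is plated at 600 cells per well and left 5 h at 37 C/5% CO2. Compounds in DMSO then go in, and bioluminescence reflecting viable cell number is recorded over 40 h.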
Test [16] is described as follows: qHTS RealTime-Glo MT Cell Viability Assay in HEK293 cells - 32 hour (AID 1224868). Note: top concentration of the series differs between compounds; nearly all actives have a fitted effect of over 50% in size. Summed up:
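Reads taken at 0, 8, 16, 24, 32 and 40 h from the same wells. HEK293 cells (600/well) carried RealTime-Glo reagents from seeding, with compound added after a 5 h settle at 37 C.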

A short description of test [17]: A CellTox Green Cytotoxicity Assay to monitor cytotoxicity in HEK293 cells - 0 hour (AID 1224869). Note: nearly all actives have a fitted effect of over 50% in size. The gist of the method:
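Seeding of HEK293 cells together with cytotoxicity dye preceded a 5 h incubation at 37 C/5% CO2. Test compounds in DMSO were then added and fluorescence monitored across 40 h.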

The nature of test [18]: qHTS assay to identify small molecule agonists of the estrogen related receptor signaling pathway with the pleiotropic PPARgamma coactivator (PGC) from Tox21 10K library (AID 1224842). Note: nearly all actives have a fitted effect of over 15% in size. The gist of the method:
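Luminescence from One-Glo (30 min, room temperature) measured after PGC/ERR cells had 18 h at 37 C with pinned compound (23 nL in DMSO). Cells had been seeded at 2,000 per well and pre-incubated 6 h.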

Test [19] is described as follows: qHTS assay to identify small molecule antagonists of the estrogen related receptor (ERR) signaling pathway from Tox21 library (AID 1224848). Note: nearly all actives have a fitted effect of over 50% in size. The gist of the method: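 Reading was by luminescence 30 min after ONE-Glo addition. Before that, ERR cells at 2,000 per well had rested 6 h at 37 C/5% CO2 and then received pin-tooled compounds in DMSO for 18 h at 37 C.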

Unmarked numbers belong to inactive results. Records with an inconclusive call do not appear. The source made the active and inactive calls. Unless noted, calls come from the whole dose curve; as a rule, active = well fitted curve in the direction sought with a large enough effect in the repeat runs; inconclusive = weak or mixed curves; inactive = no such curve, though single readings can be large; an effect the other way counts as inactive or inconclusive.
% is set by controls: 0 for no effect and ±100 for the full control effect.

Sequence of Luciferin 4-monooxygenase (Photinus pyralis) (P08659 whole entry, looked up): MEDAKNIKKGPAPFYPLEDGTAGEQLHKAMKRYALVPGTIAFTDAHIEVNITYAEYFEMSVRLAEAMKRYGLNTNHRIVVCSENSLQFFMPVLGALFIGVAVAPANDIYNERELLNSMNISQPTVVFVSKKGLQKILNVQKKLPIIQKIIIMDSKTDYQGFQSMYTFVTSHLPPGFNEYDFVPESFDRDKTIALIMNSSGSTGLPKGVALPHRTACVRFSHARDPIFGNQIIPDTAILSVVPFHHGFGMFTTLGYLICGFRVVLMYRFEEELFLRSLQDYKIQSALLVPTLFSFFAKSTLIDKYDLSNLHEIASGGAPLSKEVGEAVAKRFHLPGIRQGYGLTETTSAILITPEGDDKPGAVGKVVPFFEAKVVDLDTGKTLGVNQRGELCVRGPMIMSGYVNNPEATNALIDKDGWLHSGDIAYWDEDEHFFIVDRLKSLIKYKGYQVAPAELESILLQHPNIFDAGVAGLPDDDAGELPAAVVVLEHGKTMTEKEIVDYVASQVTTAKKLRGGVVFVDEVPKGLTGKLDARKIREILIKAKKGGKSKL
Sequence of Nuclear receptor subfamily 1 group I member 3 (Homo sapiens) (Q14994 whole entry, looked up): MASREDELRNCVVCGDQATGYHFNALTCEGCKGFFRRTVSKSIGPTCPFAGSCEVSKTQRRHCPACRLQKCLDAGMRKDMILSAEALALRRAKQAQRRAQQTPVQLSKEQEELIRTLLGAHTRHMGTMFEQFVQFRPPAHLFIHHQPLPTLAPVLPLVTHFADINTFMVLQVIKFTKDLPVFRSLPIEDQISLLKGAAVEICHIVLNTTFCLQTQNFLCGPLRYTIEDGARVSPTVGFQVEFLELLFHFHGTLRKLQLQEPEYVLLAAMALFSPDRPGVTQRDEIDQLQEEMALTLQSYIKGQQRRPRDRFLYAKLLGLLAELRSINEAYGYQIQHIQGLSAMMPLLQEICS
Sequence of Thyrotropin receptor (Homo sapiens) (P16473 whole entry, looked up): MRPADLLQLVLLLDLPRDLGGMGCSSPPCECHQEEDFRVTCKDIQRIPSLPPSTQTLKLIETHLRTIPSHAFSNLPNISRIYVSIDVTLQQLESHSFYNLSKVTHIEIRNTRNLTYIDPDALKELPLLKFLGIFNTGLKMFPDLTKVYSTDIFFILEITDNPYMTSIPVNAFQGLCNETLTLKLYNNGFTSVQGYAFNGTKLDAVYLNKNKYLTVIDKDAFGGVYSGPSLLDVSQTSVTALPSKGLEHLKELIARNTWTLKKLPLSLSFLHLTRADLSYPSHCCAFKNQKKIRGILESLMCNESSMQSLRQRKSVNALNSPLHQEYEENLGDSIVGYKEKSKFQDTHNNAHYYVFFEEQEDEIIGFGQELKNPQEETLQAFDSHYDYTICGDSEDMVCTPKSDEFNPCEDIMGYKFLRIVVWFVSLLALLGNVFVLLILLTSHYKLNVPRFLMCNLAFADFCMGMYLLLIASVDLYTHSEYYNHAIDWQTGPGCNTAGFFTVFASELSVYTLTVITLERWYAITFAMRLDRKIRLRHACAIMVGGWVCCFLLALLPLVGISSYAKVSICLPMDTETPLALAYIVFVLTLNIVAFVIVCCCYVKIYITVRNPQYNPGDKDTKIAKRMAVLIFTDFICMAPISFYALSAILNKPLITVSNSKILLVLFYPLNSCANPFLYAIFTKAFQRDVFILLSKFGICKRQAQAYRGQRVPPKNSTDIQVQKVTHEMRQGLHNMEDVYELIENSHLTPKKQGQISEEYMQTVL

Take `CCCc1cc(C(N)=S)ccn1`: the Potency result in test [1], in test [2], in test [3], in test [4], in test [5] and in [6] was “inactive” each time. The Potency entry in [7], in [8], in [9], in test [10], in [13] and in test [15] was “inactive” throughout. The Potency entry in test [16] and in [17] was “inactive” each time. Besides, the outcome in test [11] and in test [12] was inactive. Also, the activity change, positive = activation in test [14] is -6.09% [at 42.5 µM].

For the compound `O=c1[nH]c(=O)n([C@H]2C[C@H](O)[C@@H](CO)O2)cc1I`, the Potency result in test [1], in [2], in test [3], in [4], in test [5] and in test [7] was “inactive” each time. The Potency result in [8], in test [9], in [10], in test [13], in [19] and in [15] was “inactive” in each case. The Potency entry in [16] and in test [17] was “inactive” each time. Further, in test [6], the Potency was 11.9 µM (active). Besides, the outcome in [18] and in [11] was inactive. Also, in test [14], the activity change, positive = activation is 11% [at 42.5 µM].

For the compound `NS(=O)(=O)c1ccc(C(=O)O)cc1`, the Potency result in [1], in [2], in test [3], in [4], in test [5] and in test [6] was “inactive” throughout. Also, the Potency entry in test [7], in test [8], in test [9], in test [10], in test [13] and in test [19] was “inactive” each time. Moreover, the Potency result in test [15], in test [16] and in test [17] was “inactive” in each case. The call in test [18] and in test [11] was inactive. Also, the activity change, positive = activation in [14] is 9.6% [at 42.5 µM].

For `C=CCCCCCCCCC=O`, the Potency result in [1], in test [2], in [3], in test [4], in test [5] and in test [6] was “inactive” in each case. Besides, the Potency entry in test [7], in test [8], in test [9], in test [10], in [13] and in test [19] was “inactive” throughout. For the same compound, the Potency entry in [15], in [16] and in test [17] was “inactive” in each case. Besides, the outcome in [11] and in test [12] was inactive. The activity change, positive = activation in test [14] is -2.86%.

As for `COc1c(N2C[C@@H]3CCCN[C@@H]3C2)c(F)cc2c(=O)c(C(=O)O)cn(C3CC3)c12`, the Potency result in test [1], in test [2], in [3], in [4], in test [5] and in [6] was “inactive” throughout. Also, the Potency result in [7], in [8], in [9], in test [10], in [13] and in test [19] was “inactive” throughout. The Potency entry in test [15], in [16] and in test [17] was “inactive” each time. Besides, the outcome in [11] and in test [12] was inactive.

Consider `COC(=O)CC(C)=O`, for which the Potency entry in test [1], in [2], in test [3], in test [4], in test [5] and in test [6] was “inactive” each time. The Potency entry in test [7], in test [8], in test [9], in test [10], in [13] and in test [15] was “inactive” in each case. For the same compound, the Potency result in test [16] and in test [17] was “inactive” each time. In addition, the call in test [11] and in [12] was inactive. Besides, in test [14], the activity change, positive = activation is 2.59%.

Turning to `CC/C=C\CC/C=C/CO`, the Potency entry in test [1], in test [2], in test [3], in test [4], in test [5] and in test [6] was “inactive” in each case. Besides, the Potency result in test [7], in test [8], in test [10], in test [13], in test [19] and in test [15] was “inactive” throughout. For the same compound, the Potency entry in test [16] and in test [17] was “inactive” in each case. Also, the result in test [18], in test [11] and in test [12] was inactive. The activity change, positive = activation in [14] was 5.28%.

Take `COc1cc(C(=O)N2CCCCCCC2)cc(OC)c1OC`: the Potency entry in [1], in [2], in test [3], in test [4], in [5] and in test [6] was “inactive” in each case. In addition, the Potency result in test [7], in [8], in [9], in [10], in test [13] and in [19] was “inactive” in each case. Besides, the Potency entry in [15], in test [16] and in test [17] was “inactive” throughout. In addition, the compound was classed as inactive in test [11] and in test [12]. Further, the activity change, positive = activation in [14] was 8.77% [at 42.5 µM].
